# According to PubChem BioAssay (NCATS):
# “And” between values parts separate entries of the source, which are not always exact repeats. Identical values can stand only once. Records with an inconclusive call do not appear. The source made the active and inactive calls. Unless noted, the call rests on the fitted dose curve; in most records, active means well fitted curve in the direction sought with a large enough effect; inconclusive means small, poorly fitted or top-dose-only effect, or another doubt; inactive means no such curve, though single readings can be large; an effect the other way counts as inactive or inconclusive.
# Assays:
# [1] = qHTS Assay for Lipid Storage Modulators (AID 1519; calls by dose curve; on activity change, negative = inhibition: on the % scale 0 is the no-effect control and ±100 the full control effect); conditions: Drosophila S3 cells, BODIPY lipid droplet/cell ratio, laser cytometry, cells loaded with oleic acid
# Method in brief: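 Cells seeded at 5,000 per well were treated with compounds over a concentration series and loaded with oleic acid (400 uM, as added). Lipid droplet fluorescence (488 nm excitation, 500-530 nm channel) was read by laser-scanning cytometry and normalized to 20 uM Triacsin C.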
# [2] = target: Endonuclease 4 (Escherichia coli (strain K12)) (UniProt P0A6C1); experiment: Counterscreen for APE1 Inhibitors: qHTS Validation Assay for Inhibitors of Endonuclease IV (AID 1708); further: on the % scale 0 is the no-effect control and ±100 the full control effect; conditions: E. coli endonuclease IV, DNA cleavage fluorescence; series mostly up to 57.1 µM
# Method in brief: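 Incision of a double-stranded 50 nM TAMRA/BHQ-2 abasic substrate was followed kinetically (525/598 nm, reads every 60 s) after 15 min enzyme–compound preincubation with 2 nM EndoIV in pH 7.5 Tris buffer with MgCl2, DTT and Tween-20; concentration-response format.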
# [3] = qHTS for differential inhibitors of proliferation of Plasmodium falciparum line 7G8 (AID 1815); conditions: Plasmodium falciparum 7G8 proliferation inhibition; series mostly up to 28.7 µM;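 further: parasite growth measured after three days of incubation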; further: potency means the concentration at half of the fitted maximal effect;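 on activity change, negative = inhibition: plate controls were vehicle wells for no effect and reference inhibitor wells for full effect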
# [4] = qHTS for differential inhibitors of proliferation of Plasmodium falciparum line GB4 (AID 1816); conditions: Potency: Plasmodium falciparum GB4 proliferation inhibition; series mostly up to 28.7 µM;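 further: parasite growth measured after 72 h incubation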; further: potency means the concentration at half of the fitted maximal effect;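 on activity change, negative = inhibition: 0% = vehicle DMSO and -100% = reference inhibitor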
# [5] = qHTS for differential inhibitors of proliferation of Plasmodium falciparum line 3D7 (AID 1876); further: potency means the concentration at half of the fitted maximal effect; conditions: P. falciparum 3D7 proliferation inhibition; series mostly up to 28.7 µM
# [6] = qHTS for differential inhibitors of proliferation of Plasmodium falciparum line D10 (AID 1877); conditions: series mostly up to 28.7 µM;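 further: parasites grown with compound for 72 h before DNA staining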; further: potency means the concentration at half of the fitted maximal effect;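 on activity change, negative = inhibition: plate controls were vehicle wells for no effect and reference inhibitor wells for full effect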
# [7] = target: alpha-glucosidase (Oryza sativa, rice) (UniProt Q653V4); experiment: Counterscreen for Glucocerebrosidase Inhibitors: qHTS Assay for Rice alpha-Glucosidase at pH 5.0 (AID 997); conditions: rice alpha-glucosidase enzyme activity; series mostly up to 76.9 µM;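 further: 0% = full activity with enzyme and -100% = basal without enzyme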
# Method in brief: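 Endpoint fluorogenic assay at pH 5.0: compounds (0.7 nM to 77 uM) titrated against 4 nM rice enzyme and 400 uM 4-MU-alpha-glucoside for 20 min at room temperature; NaOH/glycine stop, read ex 365/em 440 nm, Hill-fitted AC50.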
# [8] = target: Alpha-galactosidase (Coffea arabica) (UniProt Q42656); experiment: Counterscreen for Glucocerebrosidase Inhibitors: qHTS Assay for Coffee Bean alpha-Galactosidase at pH 5.9 (AID 998); conditions: coffee bean alpha-galactosidase enzyme assay; series mostly up to 76.9 µM;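 further: plate controls were uninhibited enzyme for no effect and no-enzyme basal signal for full effect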
# Alpha-galactosidase (Coffea arabica), sequence (Q42656 whole entry, looked up): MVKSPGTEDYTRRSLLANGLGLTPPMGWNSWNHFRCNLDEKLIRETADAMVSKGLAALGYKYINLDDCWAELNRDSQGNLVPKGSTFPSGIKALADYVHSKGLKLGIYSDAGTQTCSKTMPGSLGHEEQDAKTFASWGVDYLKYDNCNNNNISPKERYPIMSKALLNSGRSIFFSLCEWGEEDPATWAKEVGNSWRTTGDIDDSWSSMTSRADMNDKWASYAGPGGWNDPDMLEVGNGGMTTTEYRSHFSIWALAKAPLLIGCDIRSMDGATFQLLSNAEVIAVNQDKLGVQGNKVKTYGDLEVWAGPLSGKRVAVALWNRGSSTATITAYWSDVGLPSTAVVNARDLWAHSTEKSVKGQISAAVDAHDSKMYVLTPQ
# Method in brief: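 Fluorogenic 4-MU substrate hydrolysis, 80 uM substrate and 2 nM coffee bean alpha-galactosidase, pH 5.9 citrate buffer, 20 min at room temperature, then NaOH/glycine stop. Titration 0.7 nM–77 uM, normalized to no-enzyme and enzyme controls, AC50 via Hill equation.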
# [9] = target: DNA repair nuclease/redox regulator APEX1 (Homo sapiens) (UniProt P27695); experiment: qHTS Validation Assay for Inhibitors of the Human Apurinic/apyrimidinic Endonuclease 1 (APE1) (AID 1705; further: potency means the concentration at half of the fitted maximal effect;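 on activity change, negative = inhibition: TAMRA fluorescence gain over two minutes as APE1 cuts a quenched THF abasic duplex; on the % scale 0 is the no-effect control and ±100 the full control effect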); conditions: purified APE1 endonuclease activity, fluorescence, titration; series mostly up to 57.1 µM
# DNA repair nuclease/redox regulator APEX1 (Homo sapiens), sequence (P27695 whole entry, looked up): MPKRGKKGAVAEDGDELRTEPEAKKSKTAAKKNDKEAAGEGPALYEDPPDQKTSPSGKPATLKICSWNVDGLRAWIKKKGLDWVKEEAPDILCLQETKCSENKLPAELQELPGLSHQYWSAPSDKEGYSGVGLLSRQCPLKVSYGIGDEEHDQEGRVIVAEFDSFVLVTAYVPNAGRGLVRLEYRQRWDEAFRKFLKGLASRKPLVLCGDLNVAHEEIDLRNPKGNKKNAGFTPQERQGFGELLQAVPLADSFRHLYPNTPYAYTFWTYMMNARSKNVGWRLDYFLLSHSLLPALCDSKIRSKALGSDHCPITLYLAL
# Method in brief: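 Read-out: TAMRA fluorescence (525 nm ex, 598 nm em) from cleavage of a quenched THF abasic-site duplex, 50 nM final; activity taken as intensity change between third and first of three reads 60 s apart.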
# [10] = Validation of Assay for Modulators of Lamin A Splicing (AID 1459; active means well fitted curve in the direction sought with a large enough effect in the signal ratio; the % refers to the signal ratio;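 further: cells exposed to compound for two days before reading; 0% is about no effect; ratio rise marks activators and ratio drop marks inhibitors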); conditions: Lamin A splicing dual RFP/GFP fluorescence reporter; series mostly up to 9.22 µM
# Method in brief: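 Readout: ratio of GFP (500-530 nm) to RFP (575-640 nm) total object intensity by 488 nm laser-scanning cytometry after 48 hrs. Cells were HeLa S3 clones carrying lamin A-EGFP minigene plus DsRed2 viability reporter; vehicle 0.5% DMSO final.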
# [11] = measured here: cell count channel max response
# [12] = measured here: lipid channel max response
smiles,measurement,setting,value
CN1C(=O)CCS(=O)(=O)C1c1ccc(Cl)cc1 (configuration not stated),"activity change, negative = inhibition",[1]; at 57.5 µM (top of the series),6.74% (inactive) and -0.559% (inactive)
same,max response,[1]; [11],18.4% and 40.6%
same,max response,[1]; [12],26.5% and 41.1%
same,outcome,[2],inactive
same,Potency,[3],inactive
same,Potency,[4],inactive
same,Potency,[5],inactive
same,Potency,[6],inactive
COc1ccc2c(c1)C13CCCC[C@@H]1C(C2)N(C)CC3 (some centres not stated),"activity change, negative = inhibition",[1]; at 25.7 µM (top of the series),-0.828% (inactive)
same,max response,[1]; [11],-8.06%
same,max response,[1]; [12],-9.19%
COc1c2c(cc3c1OCO3)CCN(C)C2,"activity change, negative = inhibition",[1]; at 25.7 µM (top of the series),1.64% (inactive)
same,max response,[1]; [11],2.73%
same,max response,[1]; [12],3.88%
Clc1cccc(SC2CCNCC2)n1,"activity change, negative = inhibition",[1]; at 57.5 µM (top of the series),-5.67% (inactive)
same,max response,[1]; [11],-24.9%
same,max response,[1]; [12],-29.2%
COc1cc(OC)c(OC)cc1C=O,"activity change, negative = inhibition",[1]; at 57.5 µM (top of the series),10.2% (inactive)
same,max response,[1]; [11],14.2%
same,max response,[1]; [12],28.2%
O=c1[nH]oc2c1CCNC2,outcome,[7],inactive
same,outcome,[8],inactive
same,"activity change, negative = inhibition",[1]; at 25.7 µM (top of the series),-3.52% (inactive)
same,"activity change, negative = inhibition",[1]; at 57.5 µM (top of the series),-0.0762% (inactive) and 5.91% (inactive)
same,max response,[1]; [11],-6.88% and 7.61% and 14.4%
same,max response,[1]; [12],-10.1% and 10.3% and 21.9%
same,Potency,[9],inactive
same,Potency,[3],inactive
same,Potency,[4],inactive
same,Potency,[5],inactive
same,Potency,[6],inactive
CCCCC/C=C\C/C=C\C/C=C\C/C=C\CCCC(=O)NCC(=O)O,outcome,[7],inactive
same,outcome,[8],inactive
same,outcome,[10],inactive
same,"activity change, negative = inhibition",[1]; at 57.5 µM (top of the series),-0.69% (inactive)
same,max response,[1]; [11],64.5%
same,max response,[1]; [12],63.6%
same,Potency,[9],28.2 µM (active)
same,Potency,[3],14.1 µM (active)
same,Potency,[4],14.1 µM (active)
COP(=S)(OC)Oc1ccc(SC)c(C)c1,"activity change, negative = inhibition",[1]; at 57.5 µM (top of the series),5.63% (inactive)
same,max response,[1]; [11],23%
same,max response,[1]; [12],29.4%
Cc1ccc(C(=O)c2ccc(CC(=O)O)n2C)cc1,"activity change, negative = inhibition",[1]; at 25.7 µM (top of the series),-1.39% (inactive)
same,max response,[1]; [11],-5.63%
same,max response,[1]; [12],-8.93%
c1ccc2c(c1)sc1ccccc12,"activity change, negative = inhibition",[1]; at 57.5 µM (top of the series),7.62% (inactive)
same,max response,[1]; [11],-5.03%
same,max response,[1]; [12],4.45%
COc1cc(-c2ccc(=O)[nH]n2)ccc1OC(F)F,outcome,[8],inactive
same,"activity change, negative = inhibition",[1]; at 25.7 µM (top of the series),-2.55% (inactive)
same,max response,[1]; [11],-17.6%
same,max response,[1]; [12],-17.5%
CC(=O)N1CCN(c2ccc(OC[C@H]3CO[C@](Cn4ccnc4)(c4ccc(Cl)cc4Cl)O3)cc2)CC1,Potency,[3],11.2 µM (active)
same,Potency,[4],7.94 µM (active)
same,Potency,[5],7.08 µM (active)
same,Potency,[6],10 µM (active)
